According to PubChem BioAssay AID485364 (National Center for Advancing Translational Sciences (NCATS), 2010):
Out of some 360,000 compounds screened, about 11,000 (3.1%) were called active. Another 4% or so got no clear call; they are omitted. For the sample, actives were picked, then their nearest neighbours and some compounds at random. Unmarked numbers belong to inactive results. Calls come from the whole dose curve; as a rule, active = well fitted inhibition curve with a large enough effect; inconclusive = small, poorly fitted or top-dose-only effect; inactive = no such curve, though single readings can be large or run the other way.

Molecular target: Schistosoma mansoni thioredoxin glutathione reductase (TGR) (UniProt Q962Y6)
Experiment: qHTS Assay for the Inhibitors of Schistosoma Mansoni Peroxiredoxins; note: nearly all actives have a fitted effect of over 60% in size
Settings: purified TGR, DTNB reduction, TNB absorbance 405 nm; series mostly up to 114 µM; activity change, negative = inhibition: at the top concentration
Source text: Schistosomiasis is a major neglected tropical disease that currently affects over 200 million. It is caused by different species of flatworms, such as Schistosoma mansoni. Over the last century, drugs to treat the disease have evolved from potassium antimonyl tartrate, artemisinin, oxamniquine, to praziquantel, with praziquantel remaining the universally-used single drug of choice over the past three decades. However, transmission rates have changed little with praziquantel, and there is evidence for the development of drug resistant parasites. Because there is currently no suitable alternative therapy available, there is an urgent need to identify new targets and drugs for schistosomiasis treatment. Thioredoxin glutathione reductase (TGR), one uniquely positioned S. mansoni enzyme, has been identified as a major component of the worms' distinct and compressed antioxidant "firewall". TGR is a multifunctional enzyme that catalyzes the interconversion between reduced and oxidized forms of both glutathione (GSH) and thioredoxins, thus making it an attractive new antiparasitic target. Recently, a quantitative high-throughput screen of the NIH Molecular Libraries Small Molecule Repository (MLSMR, ~71K at the time of the screen in 2007) was performed using an assay that targeted both TGR and peroxiredoxin2 (Prx2, an H2O2-reducing enzymatic component of the S. mansoni redox "firewall") by following the decrease of NADPH fluorescence. […] Additional mechanistic link between exogenous NO donation and parasitic injury for the oxadiazole-2-oxide class of compounds was also expanded and better defined. Although the screen addressed both TGR and Prx2, the assay required post-screen target deconvolution for further characterization of the actives. In addition, the fluorescence assay was also subject to fluorescence interference from compound library members. We have developed a 1536-well-based kinetic HTS assay to address TGR alone. The assay followed the reduction of 5, 5'-dithiobis (2-nitrobenzoic acid) (DTNB) (Ellman's reagent) by NADPH and measured the increase in absorbance at 412 nm of the reaction product, TNB. […] This assay format can be used to screen the current MLSMR collection (with >300K compounds available) to find novel TGR inhibitors. Furoxan is a good choice to serve as a positive control in the primary HTS assay.
Three microliters of reagents (100 uM NADPH and 20 nM TGR or 100 uM NADPH as no-enzyme control) were dispensed into 1,536-well black clear-bottomed plates. Compounds (23 nL) were transferred via Kalypsys pin tool equipped with 1536-pin array (10 nL slotted pins, V&P Scientific, San Diego, CA). The plates were then be incubated for 15 min at room temperature, and 1 uL aliquot of 500 uM NADPH were added, immediately followed by a 1 uL aliquot of 15 mM DTNB to start the reaction. The plate was transferred to a ViewLux high-throughput CCD imager (Perkin-Elmer, Wellesley, MA) where kinetic measurements of the TNB absorbance were acquired using a 405 excitation filter. Throughout the screen, reagent bottles and all liquid lines were made light-tight to minimize reagent degradation. All screening operations were performed on a fully integrated robotic system (Kalypsys, San Diego, CA) containing one RX-130 and two RX-90 anthropomorphic robotic arms (Staubli, Duncan, SC). Library plates were screened starting from the lowest and proceeding to the highest concentration, and a "double-dipping" step of the highest concentration was required to access higher concentrations of compounds. Vehicle-only plates, with DMSO being pin-transferred to the entire column 5-48 compound area, were inserted uniformly at the beginning and the end of each library in order to monitor for and record any shifts in the background, which can be affected by reagent dispensers or loss in enzyme activity overtime. […]
% is set by controls: 0 for no effect and ±100 for the full control effect; potency is the fitted concentration of half-maximal effect.

SMILES | activity change, negative = inhibition | Potency
Cc1ccc(O)c(NC(=O)c2cc(-c3ccc(F)cc3)no2)c1 | -1.53% | 
Cc1cccc(C(=O)Nc2ccc(-c3nc4ncccc4o3)cc2C)c1 | 14.9% | 
O=C(c1cccc([N+](=O)[O-])c1)N1CCN(C(=O)c2ccco2)CC1 | -8% | 
CC(=O)c1ccc(N2CCN(C3C(=O)c4ccccc4N3C(C)=O)CC2)cc1 (stereo not given) | -15.5% | 
O=C(NCC12CC3CC(CC(C3)C1)C2)c1cc2nc(-c3ccccc3)cc(C(F)(F)F)n2n1 | 2.05% | 
COc1ccc(C2NC(=O)c3ccccc3N2)cc1 (stereo not given) | 10.4% | 
Cc1ccc(CNC(=O)C2CCCN2S(=O)(=O)c2ccc3c(c2)C(C)(C)C(=O)N3C)cc1 (stereo not given) | 1.2% | 
CC(=O)c1ccc(NC(=O)c2nc(-c3ccc(C)cc3)n3c2CCCCC3)cc1 | -15.5% | 
O=C(Nc1cc(C(F)(F)F)ccc1Cl)c1ccc2c(c1)CCN2S(=O)(=O)c1ccccc1 | 3.48% | 
COc1cccc(C(c2c(O)cc(C)n(Cc3ccco3)c2=O)N2CCN(c3ccccc3)CC2)c1 (stereo not given) |  | 3.16 µM (active)
O=C1CC(c2ccccc2)C(=O)N1c1cccc(O)c1 (stereo not given) | -8.38% | 
O=S(=O)(NCC1OCCc2ccccc21)c1ccccc1 (stereo not given) | 34.3% | 
COc1ccc(N/C=C(\C2OC(=O)c3ccccc32)[N+](=O)[O-])cc1 (stereo not given) | -2.72% | 
O=C(C1CC(=O)N(c2ccc(F)cc2)C1)N1CCN(c2ccccc2)CC1 (stereo not given) | -41.2% | 
COc1cc(OC)c(N(C)C(=O)c2cc3c(=O)oc4ccccc4c3s2)cc1Cl | -2.14% | 
COc1ccccc1CNC(=O)CS(=O)(=O)c1cccc2nsnc12 | -0.613% | 
COc1ccc(S(=O)(=O)NCC(c2ccc(N(C)C)cc2)N2CCCC2)cc1 (stereo not given) | -1.69% | 
N#Cc1nc(/C=C/c2ccc(F)cc2)oc1NC1CCCCC1 | -2.25% | 
CCN1C(=O)c2ccccc2Sc2ccc(NC(=O)Cc3ccc(OC)cc3)cc21 | 5.68% | 
CCCCN(CCCNC(=O)c1cc(Nc2ccccc2OC)nc2ccccc12)c1ccccc1 | -1.75% | 
Cc1nc(-c2ccc(Cl)cc2)sc1C(=O)CBr |  | 39.8 µM (active)
Fc1ccccc1/C=C1\CCCC2=C1Nc1ncnn1C2c1ccccc1F (stereo not given) |  | 1.26 µM (active)
Cc1nnc(NC(=O)CSc2nc3c([nH]c4ccccc43)c(=O)n2-c2cccc(Cl)c2)s1 | -0.89% | 
CCOC(=O)c1c(-c2ccccc2)oc2cc(Br)c(O)c(C=O)c12 |  | 15.8 µM (active)
O=C(CC(Cc1ccccc1)C(=O)O)NCCc1ccc2c(c1)OCO2 (stereo not given) | -1.4% | 

SMILES | activity change, negative = inhibition | Potency
O=C(c1cc(-c2ccc(Cl)s2)nc2ccccc12)N1CCOCC1 | -7.38% | 
C[C@@H]1C[C@@H]2O[C@H]2/C=C\C=C\C(=O)Cc2c(Cl)c(O)cc(O)c2C(=O)O1 |  | 4.47 µM (active)
Cc1c(C(=O)Nc2cccc(Cl)c2)oc2ccc(S(=O)(=O)N3CCOCC3)cc12 | 1.77% | 
Cc1ccc(-n2c(=O)c3cccnc3n2CC(=O)Nc2ccccc2C(F)(F)F)cc1C | -13% | 
O=C(OCN1C(=O)c2ccccc2C1=O)/C(=C\c1ccco1)NC(=O)c1ccccc1 | -54.4% | 
Cc1cccc(NC(=O)CSc2nc(-c3ccco3)cc(C(F)(F)F)n2)c1C | 12.2% | 
Cc1sc2ncn(CC(=O)N3CCN(c4ccc(F)cc4)CC3)c(=O)c2c1S(=O)(=O)N1CCN(c2ncccn2)CC1 | -0.836% | 
O=C1c2ccccc2C(=O)N1CCOc1ccc(F)cc1 | 0% | 
CCn1cc(C(=O)NCc2ccc(C)cc2)c(=O)c2cc(S(=O)(=O)N3CCc4ccccc4C3)ccc21 | 12.2% | 
COc1ccc(CNC(=O)COCc2cc(-c3cccs3)on2)cc1OC | 8.12% | 
COc1ccc(CCNC(=O)c2ccc(CSCc3ccc(C)cc3)o2)cc1OC | -18.8% | 
Cc1ccccc1C(CC(=O)c1cccs1)C(C#N)C#N (stereo not given) |  | 3.16 µM (active)
NC(=O)CC[C@@H]1NC(=O)[C@@H]2CCCN2C(=O)c2cc([N+](=O)[O-])cc(F)c2NCCC[C@@H](C(N)=O)NC1=O |  | 44.7 µM (active)
COC(=O)c1ccc(-c2c(-c3ccccc3)ncc3cc(OC)c(OC)cc23)cc1 |  | 14.1 µM (active)
O=C1CSC(=S)N1/N=C/c1ccc(O)c([N+](=O)[O-])c1 |  | 3.55 µM (active)
COc1ccc(NC(=O)CSc2nc3ncccc3[nH]2)c(OC)c1 | 3.81% | 
CN(Cc1ccccc1)C(=O)c1cn(C)c2ccc(S(=O)(=O)N(C)C3CCCCC3)cc2c1=O | -3.46% | 
O=C(Nc1ccc(F)cc1F)c1ccc2c(=O)n3c(nc2c1)CCCCC3 | -3.37% | 
CC(C)NC(=O)C1CCC(Cn2c(=O)c3sccc3n(Cc3ccc(F)cc3)c2=O)CC1 (stereo not given) | 2.15% | 
Cc1ccsc1CN(C(=O)c1oc2ccc(Br)cc2c1C)C1CCS(=O)(=O)C1 (stereo not given) | 17.6% | 
Cc1cccc(N(CC(=O)N2CCOCC2)S(C)(=O)=O)c1 | 4.96% | 
CCOc1ccc(NC(=O)CCC(=O)N2CC(C)Oc3ccc(C)cc32)cc1 (stereo not given) | -1.11% | 
O=C(CC1OC(=O)c2ccccc21)NC1CCCCC1 (stereo not given) | -20.2% | 
O=C(NC1(C(F)(F)F)N=C(c2ccccc2)N(C2CCCCC2)C1=O)c1ccccc1F (stereo not given) | -12.4% | 
O=C(NCc1ccc(Cl)c(Cl)c1)c1cccnc1 | 10% | 
